Assay results: PubChem BioAssay AID1159580 (chemical genetic matrix, 2015)
Where “and” joins values, the source holds several entries; their conditions need not be identical. Identical values can stand only once. Among all 5,500 compounds or so, about 2,000 (36%) were called active. About 18% were inconclusive and are not listed. No stated cut-off is given here; in the data, active means normalized growth mostly below about 0.91 (no sharp cut-off); inconclusive means no clear call, values can overlap the other calls; inactive means mostly above about 0.92. Some of the results follow.

Assay: chemical genetic growth profiling, strain panel (AID 1159580);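 further: tested at 20 µM; growth read once vehicle control cultures reached saturation at 30 °C; 1 = growth at the plate median or of vehicle wells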
Conditions: S. cerevisiae deletion strains, growth OD

Measured: normalized growth

Nc1c(Br)cc(Br)cc1CNC1CCC(O)CC1 (centres undefined)
inactive: locus YAL021C, strain ccr4, stronger effect = lower value 1.01 | locus YAL026C, strain drs2, stronger effect = lower value 0.968 | locus YAL030W, strain snc1, stronger effect = lower value 1.01 | locus YBL061C, strain skt5, stronger effect = lower value 1.02 | locus YBR009C, strain hhf1, stronger effect = lower value 1.03 | locus YBR021W, strain FUR4, stronger effect = lower value 0.996 | locus YBR023C, strain chs3, stronger effect = lower value 1.01 | locus YBR171W, strain sec66, stronger effect = lower value 1.02 | locus YBR229C, strain ROT2, stronger effect = lower value 1.01 | locus YBR231C, strain swc5, stronger effect = lower value 1.01 | locus YBR279W, strain paf1, stronger effect = lower value 1.01 | locus YCL011C, strain gbp2, stronger effect = lower value 1.02 | locus YCL016C, strain dcc1, stronger effect = lower value 1.01 | locus YCL029C, strain bik1, stronger effect = lower value 1 | locus YCL061C, strain MRC1, stronger effect = lower value 1.02 | locus YCL069W, strain vba3, stronger effect = lower value 1.02 | locus YCR088W, strain abp1, stronger effect = lower value 1.02 | locus YDL005C, strain med2, stronger effect = lower value 1.02 | locus YDL035C, strain GPR1, stronger effect = lower value 1.01 | locus YDL040C, strain nat1, stronger effect = lower value 0.992 | locus YDL074C, strain BRE1, stronger effect = lower value 1.01 | locus YDL101C, strain DUN1, stronger effect = lower value 1.02 | locus YDL134C, strain PPH21, stronger effect = lower value 1.01 | locus YDL185W, strain tfp1, stronger effect = lower value 0.996 | locus YDL192W, strain arf1, stronger effect = lower value 0.995 | locus YDR001C, strain nth1, stronger effect = lower value 1.01 | locus YDR069C, strain doa4, stronger effect = lower value 0.985 | locus YDR101C, strain arx1, stronger effect = lower value 0.985 | locus YDR137W, strain rgp1, stronger effect = lower value 0.949 | locus YDR150W, strain NUM1, stronger effect = lower value 1 | locus YDR159W, strain sac3, stronger effect = lower value 0.997 | locus YDR162C, strain NBP2, stronger effect = lower value 1.01 | locus YDR195W, strain ref2 1 | locus YDR297W, strain sur2, stronger effect = lower value 0.982 | locus YDR318W, strain mcm21, stronger effect = lower value 1 | locus YDR334W, strain swr1, stronger effect = lower value 1.02 | locus YDR335W, strain msn5, stronger effect = lower value 0.992 | locus YDR388W, stronger effect = lower value 1.01 | locus YDR392W, strain spt3, stronger effect = lower value 0.966 | locus YDR502C, strain sam2, stronger effect = lower value 0.991 | locus YEL003W, strain gim4, stronger effect = lower value 1.01 | locus YEL037C, strain rad23, stronger effect = lower value 1.02 | locus YEL061C, strain CIN8 (second series), stronger effect = lower value 1.02 | locus YEL061C, strain CIN8, stronger effect = lower value 1.01 | locus YER015W, strain faa2, stronger effect = lower value 1.02 | locus YER016W, strain bim1, stronger effect = lower value 1 | locus YER110C, stronger effect = lower value 1 | locus YER111C, strain swi4, stronger effect = lower value 1.02 | locus YER155C, strain BEM2 (second series), stronger effect = lower value 0.992 | locus YER155C, strain BEM2, stronger effect = lower value 1.01 | locus YER167W, strain BCK2, stronger effect = lower value 1.02 | locus YFR010W, strain ubp6, stronger effect = lower value 1.03 | locus YGL078C, strain dbp3, stronger effect = lower value 0.98 | locus YGL086W, strain mad1, stronger effect = lower value 0.996 | locus YGL167C, strain pmr1, stronger effect = lower value 1 | locus YGL173C, strain kem1, stronger effect = lower value 1.03 | locus YGL227W, strain vid30, stronger effect = lower value 1.01 | locus YGL240W, strain doc1, stronger effect = lower value 0.981 | locus YGL248W, strain PDE1, stronger effect = lower value 0.997 | locus YGL253W, strain hxk2, stronger effect = lower value 1.01 | locus YGR078C, strain PAC10, stronger effect = lower value 0.994 | locus YGR135W, strain pre9, stronger effect = lower value 0.984 | locus YGR252W, strain gcn5, stronger effect = lower value 0.955 | locus YHR013C, strain ard1, stronger effect = lower value 1.02 | locus YHR027C, strain rpn1, stronger effect = lower value 1 | locus YHR030C, strain SLT2, stronger effect = lower value 1 and 1.04 | locus YHR079C, strain IRE1 (second series), stronger effect = lower value 1.01 | locus YHR079C, strain IRE1, stronger effect = lower value 1.03 | locus YHR094C, strain hxt1, stronger effect = lower value 0.998 | locus YHR129C, strain ARP1, stronger effect = lower value 1.01 | locus YHR142W, strain chs7, stronger effect = lower value 1.02 | locus YHR200W, strain rpn10, stronger effect = lower value 0.999 | locus YIL066C, strain RNR3, stronger effect = lower value 1 | locus YIL073C, strain SPO22, stronger effect = lower value 1.04 | locus YIL125W, strain kgd1, stronger effect = lower value 0.999 | locus YIR030C, strain dcg1, stronger effect = lower value 0.997 | locus YJL092W, strain hpr5, stronger effect = lower value 1.02 | locus YJL095W, strain BCK1 (second series), stronger effect = lower value 0.98 | locus YJL095W, strain BCK1, stronger effect = lower value 0.973 and 1.04 | locus YJL115W, strain asf1, stronger effect = lower value 1.02 | locus YJL129C, strain trk1, stronger effect = lower value 1.02 | locus YJL134W, strain LCB3, stronger effect = lower value 1.01 | locus YJL154C, strain vps35, stronger effect = lower value 1.02 | locus YJL164C, strain tpk1, stronger effect = lower value 1.01 | locus YJL166W, strain qcr8, stronger effect = lower value 1.02 | locus YJL168C, strain set2, stronger effect = lower value 1 | locus YJL187C, strain SWE1 (second series), stronger effect = lower value 0.993 | locus YJL187C, strain SWE1, stronger effect = lower value 0.988 | locus YJR043C, strain POL32, stronger effect = lower value 1.02
